Test results reported in PubChem BioAssay.
Values joined by “and” are separate entries in the source; they are usually repeats but may differ in a detail not shown here. Equal values may be shown once. Active and inactive are the calls of the source. Unless noted, no stated cut-off is given here; in the data, active means parasite load remaining mostly below about 12% (no sharp cut-off); inactive means mostly above about 10%. Peptide text beside a SMILES is read from it.

Key:
[1] = liver-stage malaria parasite growth inhibition, primary screen, cell-based, HepG2, luciferase luminescence, HepG2 viability (AID 624349);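 further: 100% = mean of DMSO negative control wells on the same plate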; settings: P. berghei liver stage in HepG2, luciferase luminescence, concentration not given here; parasite load remaining: stronger effect = lower value; viability: measured here: HepG2 viability without parasites
[2] = stimulators of nuclear beta-catenin in C2C12, primary screen, imaging, WNT3A-conditioned medium, mouse C2C12, NPC library (AID 1117326; in the data active means nuclear beta-catenin stimulation mostly above about 4.2%, no sharp cut-off; inactive means mostly below about 10%; further: reference of the scale not given here); settings: stronger effect = higher value
[3] = stimulators of insulin release from INS-1E, primary screen, cell-based, 5 mM glucose, NPC library (AID 1117329;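 active means compound raises insulin release from rat beta cells at 5 mM glucose, no numeric limit stated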; further: reference of the scale not given here); settings: rat INS-1E insulin secretion, at 10 µM, stronger effect = higher value
[4] = growth inhibition of GSK3B-pretreated HCT116 cells – cell-based, CellTiter-Glo, 0.2 to 20 µM (AID 1117336;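 active means compounds lowering colon cancer cell viability after pretreatment blocking the GSK3B kinase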); settings: HCT116 viability after GSK3B inhibitor, at 20 µM, stronger effect = higher value
[5] = inhibition of endothelial tube formation, primary screen, imaging, VEGF stimulated, CD31 staining, tube area, NPC library (AID 1117340;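 active means compound that reduces growth-factor-driven endothelial tube area in a mixed cell culture, no cutoff stated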); settings: VEGF-stimulated ADSC/ECFC co-culture, at 10 µM, stronger effect = higher value
[6] = glucagon-like peptide 1 release enhancers, primary assay, NCI-H716 cell line, NPC library (AID 1117341;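 active means compound raises GLP1 secretion from the human gut endocrine cells, with no numeric limit stated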; further: reference of the scale not given here); settings: NCI-H716 cells, at 10 µM, stronger effect = higher value
[7] = HCT116 colon cancer cell growth inhibition, primary screen, CellTiter-Glo luminescence, NPC library (AID 1117342;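 active means compounds that lower survival of HCT116 colon cancer cells in the luminescence readout, no numeric limit stated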); settings: at 20 µM (top of the series)
[8] = CellTiter-Glo luminescent readout of SW480 viability loss, NPC library primary (AID 1117343;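 active means compounds that lower viability of the colon cancer cells in the luminescence readout, with no numeric limit stated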); settings: CellTiter-Glo luminescence; at 20 µM (top of the series)
[9] = decreased DLD-1 cellular survival, CellTiter-Glo luminescent readout, NPC compound collection, primary HTS (AID 1117346;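 active means compounds that lower survival of DLD-1 colon cancer cells in the luminescence readout, no cutoff given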); settings: DLD-1 viability, CellTiter-Glo luminescence; at 20 µM (top of the series)
[10] = target: 6-phosphogluconate dehydrogenase, decarboxylating (Homo sapiens) (UniProt P52209); test: 6PGD enzyme inhibitors, primary screen, biochemical, human, recombinant enzyme, NADPH absorbance (AID 1159550;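 active means at least 20% inhibition of 6-phosphogluconate dehydrogenase activity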); settings: recombinant 6PGD, NADPH absorbance 341 nm; at 10 µM; stronger effect = higher value
Sequence of 6-phosphogluconate dehydrogenase, decarboxylating (Homo sapiens) (P52209 whole entry, looked up): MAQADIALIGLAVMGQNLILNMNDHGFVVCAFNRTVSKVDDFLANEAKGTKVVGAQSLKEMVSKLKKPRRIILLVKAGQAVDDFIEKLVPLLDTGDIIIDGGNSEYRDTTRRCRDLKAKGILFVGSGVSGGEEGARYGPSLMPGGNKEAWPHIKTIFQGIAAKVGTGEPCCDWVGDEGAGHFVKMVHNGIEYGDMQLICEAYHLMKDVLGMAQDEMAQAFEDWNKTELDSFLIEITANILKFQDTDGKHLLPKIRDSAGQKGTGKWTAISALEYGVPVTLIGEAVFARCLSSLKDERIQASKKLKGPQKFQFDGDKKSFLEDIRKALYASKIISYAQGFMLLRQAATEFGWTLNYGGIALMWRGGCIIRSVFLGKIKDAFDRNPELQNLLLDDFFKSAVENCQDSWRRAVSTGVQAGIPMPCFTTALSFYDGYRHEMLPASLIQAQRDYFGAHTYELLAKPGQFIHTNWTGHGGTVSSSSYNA

Compound | parasite load remaining [1] | viability [1] | nuclear beta-catenin stimulation ([2]; at 10 µM) | nuclear beta-catenin stimulation ([2]; stimulation, at 2 µM) [%] | insulin secretion stimulation [3] | viability decrease [4] | tube area decrease [5] | GLP1 secretion stimulation [6] | inhibition of viability [7] | viability decrease (inhibition) [8] | viability decrease (inhibition) [9] | inhibition [10]
CCCCC1C(=O)N(c2ccccc2)N(c2ccc(O)cc2)C1=O (stereo not drawn) | 75.4% (inactive) and 73.9% (inactive) and 45.8% (inactive) | 80.4% and 71.7% and 90.8% | 66.2% (active) | 2.3 | -0.2% (inactive) | 6.7% (inactive) | 50.3% (active) | 12.4% (inactive) | 57.7% (active) | 124% (active) | 101% (active) | -5.96% (inactive)
C[C@H](N)[C@H](O)c1cccc(O)c1 | 9.16% (inactive) and 99.4% (inactive) and 51.4% (inactive) | 46.8% and 91.2% and 209% | -0.7% (inactive) | -0.1 | -3.4% (inactive) | -13.4% (inactive) | 12.1% (inactive) | -3.4% (inactive) | -3.1% (inactive) | 37.4% (inactive) | 1.5% (inactive) | 13.9% (inactive)
CO[C@@]12[C@H](COC(N)=O)C3=C(C(=O)C(C)=C(N)C3=O)N1C[C@@H]1N[C@@H]12 | -0.17% (inactive) | 11% | 26.8% (inactive) | 11.6 | 0.2% (inactive) | 106% (active) | 108% (active) | 1.2% (inactive) | 105% (active) | 124% (active) | 95.8% (active) | -2.77% (inactive)
CN1CCC(=C2c3ccccc3Sc3ccccc32)CC1 | 16.9% (inactive) and 99.5% (inactive) and 91.2% (inactive) | 43.6% and 70.3% and 91.9% | -0.1% (inactive) | 1.3 | 28.8% (active) | 77.2% (active) | 51.9% (active) | -3.3% (inactive) | 36.4% (inactive) | 80.2% (active) | 23.6% (inactive) | 13.2% (inactive)
O=C(O)CCCC[C@@H]1SC[C@@H]2NC(=O)N[C@@H]21 | 125% (inactive) and 81.9% (inactive) | 117% and 77.7% | 0.3% (inactive) | 1.3 | -0.9% (inactive) | -1.65% (inactive) | -24.1% (inactive) | 1.6% (inactive) | -15% (inactive) | 33.7% (inactive) | 4.5% (inactive) | 12.7% (inactive)
CCCCC(CC)CN1CN(CC(CC)CCCC)CC(C)(N)C1 (stereo not drawn) | 136% (inactive) and 95.8% (inactive) and 66.4% (inactive) | 98.8% and 69.2% and 87.2% | -4.8% (inactive) | 3.6 | 6.1% (inactive) | 79.6% (active) | 16% (inactive) | 53.9% (active) | 102% (active) | 145% (active) | 105% (active) | -10.4% (inactive)
Nc1ncnc2c1ncn2[C@@H]1O[C@H](COP(=O)(O)O)[C@@H](O)[C@H]1O | 75.5% (inactive) and 87.1% (inactive) | 125% and 81% | 2.4% (inactive) | 3.8 | 0.05% (inactive) | -14.7% (inactive) | -5.6% (inactive) | 4% (inactive) | -14.3% (inactive) | 73.2% (active) | -4.1% (inactive) | -8.33% (inactive)
CC(=O)Nc1ccc(OCC(O)CNC(C)C)cc1 (stereo not drawn) | 80.4% (inactive) and 87% (inactive) and 55.4% (inactive) | 110% and 75.8% and 108% | 0.5% (inactive) | 1.7 | 5.6% (inactive) | 4.2% (inactive) | -0.3% (inactive) | -1.9% (inactive) | 11.1% (inactive) | 26.9% (inactive) | 42% (inactive) | 2.72% (inactive)
CC(=O)OCC(=O)[C@@]1(O)[C@H](C)C[C@H]2[C@@H]3CCC4=CC(=O)C=C[C@]4(C)[C@@]3(F)[C@@H](O)C[C@@]21C | 64% (inactive) and 76.2% (inactive) | 116% and 94.5% | -1.1% (inactive) | -2.1 | 0.55% (inactive) | 10.3% (inactive) | -13.1% (inactive) | 4% (inactive) | 7.2% (inactive) | 32.2% (inactive) | -4.9% (inactive) | -7.66% (inactive)
CCN(CC)CCOc1ccc(/C(=C(\Cl)c2ccccc2)c2ccccc2)cc1 | 16% (inactive) and 5.06% (inactive) | 73.6% and 90.4% | 40.9% (active) | 12.4 | 3.6% (inactive) | 102% (active) | 110% (active) | 22.8% (active) | 102% (active) | 124% (active) | 103% (active) | -19.7% (inactive)
CC[C@]12CCCN3CCc4c(n(c5ccccc45)C(=O)C1)[C@@H]32 | 191% (inactive) and 75.4% (inactive) | 102% and 73.8% | 35.1% (inactive) | 6.2 | 0.1% (inactive) | -29% (inactive) | 100% (active) | 7.7% (inactive) | 35.7% (inactive) | 60% (active) | 66.2% (active) | -5.24% (inactive)
CCCCOC(=O)c1ccc(N)cc1 | 111% (inactive) and 65.2% (inactive) | 96.4% and 75.1% and 101% | -0.2% (inactive) | 1 | 0.4% (inactive) | 27.7% (inactive) | 20.7% (inactive) | 0.1% (inactive) | -21.1% (inactive) | 118% (active) | 59.9% (active) | -3.52% (inactive)
C[C@@H]1C[C@H]2[C@@H]3C[C@H](F)C4=CC(=O)C=C[C@]4(C)[C@@]3(F)[C@@H](O)C[C@]2(C)[C@@]1(O)C(=O)CO | 102% (inactive) | 99.8% | -0.8% (inactive) | 0.3 | 2.8% (inactive) | -29.3% (inactive) | -2.9% (inactive) | -2.9% (inactive) | 4.83% (inactive) | -11.5% (inactive) | -9.6% (inactive) | 8.65% (inactive)
O=C(OCc1ccccc1)c1ccccc1 | 82.1% (inactive) and 33.8% (inactive) | 68.9% and 89.1% | 0.4% (inactive) | 2.2 | 0.7% (inactive) | -5.3% (inactive) | 5.6% (inactive) | -2.6% (inactive) | 10.4% (inactive) | -12.6% (inactive) | -9.1% (inactive) | -0.0939% (inactive)
O=c1oc2cc(O)ccc2s1 | 62.7% (inactive) | 88.6% | -2.6% (inactive) | 0.6 | 2.9% (inactive) | -9.5% (inactive) | 11.8% (inactive) | -4.3% (inactive) | -4.7% (inactive) | 3.7% (active) | 10.2% (inactive) | 11.7% (inactive)
COc1ccc2cc3[n+](cc2c1OC)CCc1cc2c(cc1-3)OCO2 | 31.4% (inactive) and 124% (inactive) and 72.9% (inactive) | 103% and 67.6% and 82.6% | 0.6% (inactive) | 0 | 1.05% (inactive) | 57.5% (active) | 57.3% (active) | 0.3% (inactive) | 84% (active) | 33.2% (inactive) | 62.7% (active) | 10.3% (inactive)
CCN(CC)C(=O)c1cccc(C)c1 | 18.9% (inactive) | 97.4% | 6.1% (inactive) | 3.9 | 5% (inactive) | 3.4% (inactive) | -44.2% (inactive) | 2.9% (inactive) | -3.2% (inactive) | -14.3% (inactive) | 12.4% (inactive) | 9.21% (inactive)
Cc1ccc(C(=O)C(C)CN2CCCCC2)cc1 (stereo not drawn) | 97.6% (inactive) | 70.5% | 1.5% (inactive) | 4.3 | 0.3% (inactive) | -13.7% (inactive) | -6.9% (inactive) | 4.8% (inactive) | 0.13% (inactive) | 2.3% (inactive) | -3.8% (inactive) | 7.71% (inactive)
CCCCN(CCCC)CCCOC(=O)c1ccc(N)cc1 | 67.1% (inactive) and 96% (inactive) and 39.6% (inactive) | 98.6% and 79.9% and 102% | 0.5% (inactive) | 1.7 | 0.7% (inactive) | -47.6% (inactive) | 18.7% (inactive) | 0.7% (inactive) | 15% (inactive) | 21.3% (inactive) | -4.6% (inactive) | -3.82% (inactive)
CCCCOc1ccc(OCCCN2CCOCC2)cc1 | 92% (inactive) and 117% (inactive) and 30.7% (inactive) | 109% and 67.4% and 85.2% | 1.4% (inactive) | 0.4 | 0.6% (inactive) | -10.8% (inactive) | 15.4% (inactive) | -1.7% (inactive) | 24.8% (inactive) | 46.8% (inactive) | 22.7% (inactive) | -17.9% (inactive)
NC(=O)c1ccc([N+](=O)[O-])cc1Cl | 63.8% (inactive) and 35.2% (inactive) | 105% and 84.3% | -0.6% (inactive) | 0.9 | -2.1% (inactive) | -0.35% (inactive) | -35.4% (inactive) | 0% (inactive) | 42.7% (inactive) | 32.9% (inactive) | 3.8% (inactive) | 10.9% (inactive)
C/C=C/c1ccc(OC)cc1 | 163% (inactive) and 38.2% (inactive) and 65% (inactive) | 88.5% and 100% and 126% | -1.7% (inactive) | 2.3 | 1.3% (inactive) | -5.7% (inactive) | 6.2% (inactive) | -1.8% (inactive) | 10.8% (inactive) | 20.9% (inactive) | -3.2% (inactive) | 6.64% (inactive)
COC(=O)[C@H](Cc1ccccc1)NC(=O)[C@@H](N)CC(=O)O (H-Asp-Phe-OMe) | 156% (inactive) and 74.6% (inactive) | 84.2% and 212% | 4.5% (inactive) | 1.1 | 2.8% (inactive) | -0.5% (inactive) | 6.5% (inactive) | 0.8% (inactive) | 5% (inactive) | -6.8% (inactive) | 9.55% (inactive) | 10.8% (inactive)
NC(=O)NC(=O)Cc1ccccc1 | 87.8% (inactive) and 56.5% (inactive) | 68% and 92% | 0.2% (inactive) | -0.4 | 1.3% (inactive) | -10.2% (inactive) | 2.3% (inactive) | -2.2% (inactive) | -3.67% (inactive) | 38.8% (inactive) | -11.6% (inactive) | 7.97% (inactive)
